Measurements published in PubChem BioAssay (NCATS).
Records with an inconclusive call do not appear. Activity calls are given as the source filed them. Unless noted, calls follow the shape of the full dose curve.

Tests used:
[1] = qHTS for Inhibitors of the Functional Ribonucleoprotein Complex (vRNP) of Lassa (LASV) Arenavirus: LASV Primary Screen - GLuc reporter signal (AID 1347082; calls by dose curve; tested in HEK293 reporter line; also: nearly all actives have a fitted effect of over 60% in size); conditions: LASV minigenome vRNP, Gaussia luciferase reporter; series mostly up to 57.5 µM
[2] = qHTS for Inhibitors of the Functional Ribonucleoprotein Complex (vRNP) of Lassa (LASV) Arenavirus: Viability assay - alamar blue signal for LASV Primary Screen (AID 1347083; calls by dose curve; tested in HEK293 reporter line; also: nearly all actives have a fitted effect of over 80% in size; also: potency is read from the fitted curve at half-maximal effect); conditions: cell viability, alamar blue fluorescence (LASV minigenome counter-screen); series mostly up to 57.5 µM
[3] = qHTS for Inhibitors of the Functional Ribonucleoprotein Complex (vRNP) of Lymphocytic Choriomeningitis Arenaviruses (LCMV): Viability assay - alamar blue signal for LCMV Primary Screen (AID 1347085; calls by dose curve; tested in HEK293 reporter line; also: nearly all actives have a fitted effect of over 80% in size; also: potency is read from the fitted curve at half-maximal effect); conditions: alamar blue viability counter-screen, LCMV vRNP screen cells; series mostly up to 57.5 µM
[4] = target: Nucleoprotein (Lymphocytic choriomeningitis virus (strain Armstrong)) (UniProt P09992); assay: qHTS for Inhibitors of the Functional Ribonucleoprotein Complex (vRNP) of Lymphocytic Choriomeningitis Arenaviruses (LCMV): LCMV Primary Screen - GLuc reporter signal (AID 1347086); conditions: LCMV minigenome vRNP cell assay, Gaussia luciferase reporter; series mostly up to 57.5 µM; also: nearly all actives have a fitted effect of over 70% in size
Sequence of Nucleoprotein (Lymphocytic choriomeningitis virus (strain Armstrong)) (P09992 whole entry, looked up): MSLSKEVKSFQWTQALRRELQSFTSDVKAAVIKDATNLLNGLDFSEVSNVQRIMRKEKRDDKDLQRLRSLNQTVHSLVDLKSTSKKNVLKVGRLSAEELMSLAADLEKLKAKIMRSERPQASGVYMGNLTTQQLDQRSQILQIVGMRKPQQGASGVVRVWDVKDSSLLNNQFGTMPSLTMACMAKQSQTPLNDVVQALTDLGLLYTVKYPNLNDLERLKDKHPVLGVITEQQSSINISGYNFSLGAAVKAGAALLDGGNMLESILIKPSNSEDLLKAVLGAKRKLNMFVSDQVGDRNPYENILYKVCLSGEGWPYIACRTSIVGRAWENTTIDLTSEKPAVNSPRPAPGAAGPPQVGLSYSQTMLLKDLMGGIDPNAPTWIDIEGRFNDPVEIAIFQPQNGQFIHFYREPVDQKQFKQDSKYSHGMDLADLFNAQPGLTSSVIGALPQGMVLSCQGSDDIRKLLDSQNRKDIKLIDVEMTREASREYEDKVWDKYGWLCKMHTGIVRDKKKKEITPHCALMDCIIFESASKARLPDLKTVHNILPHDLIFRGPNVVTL

Measured: Potency

OC[C@H]1O[C@@H](n2cnc3c(=S)nc[nH]c32)[C@H](O)[C@@H]1O
inactive: [1]

CC(=O)OC/C=C(C)/C=C/C=C(C)/C=C/C1=C(C)CCCC1(C)C
inactive: all assays above

CCCCc1ccc2nc(NC(=O)OC)[nH]c2c1
active: [2] 68.5 nM | [3] 38.5 nM
inactive: [1]

c1ccc(-c2ccc(C(c3ccccc3)n3ccnc3)cc2)cc1 (configuration not stated)
inactive: [1] | [2] | [3]

CC1CC(OC(=O)C(O)c2ccccc2)CC(C)(C)N1C (configuration not stated)
inactive: all assays above

O=C(Nc1ncc([N+](=O)[O-])s1)c1cccs1
inactive: [1] | [2] | [3]

C[C@@H](C1=C(CCN(C)C)Cc2ccccc21)c1ccccn1
inactive: [1] | [2]

Nc1nc2ccccc2n1Cc1ccc(F)cc1
inactive: [1] | [2]

CCC(=O)c1ccc(O)cc1
inactive: all assays above

CCN(CC)CCCC(C)Nc1c2ccc(Cl)cc2nc2ccc(OC)cc12 (configuration not stated)
inactive: [1]

CCC1(c2cnc[nH]2)Cc2ccccc2C1
inactive: all assays above

CCOC(=O)C1=C(C)NC(C)=C(C(=O)OCC)C1c1ccccc1/C=C/C(=O)OC(C)(C)C
inactive: [1] | [2] | [3]

C=CCNc1nc(NCC=C)nc(N2CCN(C(c3ccc(F)cc3)c3ccc(F)cc3)CC2)n1
inactive: [1] | [2] | [3]

COCCOC(=O)C1=C(C)NC(C)=C(C(=O)OC/C=C/c2ccccc2)C1c1cccc([N+](=O)[O-])c1 (configuration not stated)
inactive: [1] | [2] | [3]

Clc1ccc(C(Cn2ccnc2)OCc2c(Cl)cccc2Cl)c(Cl)c1 (configuration not stated)
inactive: all assays above

NCC(=O)O
inactive: all assays above

COC(=O)C1=C(C)NC(C)=C(C(=O)OC(C)(C)CN(C)CCC(c2ccccc2)c2ccccc2)C1c1cccc([N+](=O)[O-])c1 (configuration not stated)
inactive: [1] | [2] | [3]

Cc1ccc2c(c1)c1c3n2CCNC3CCC1 (configuration not stated)
inactive: all assays above

CCOC(=O)OCC/C(SC(=O)OCC)=C(\C)N(C=O)Cc1cnc(C)nc1N
inactive: all assays above

CN(C)C/C=C(/c1ccc(Br)cc1)c1cccnc1
inactive: all assays above

Cc1c(N)cccc1C(F)(F)F
inactive: all assays above

CCCCC(=O)O[C@]1(C(=O)CO)[C@@H](C)C[C@H]2[C@@H]3CCC4=CC(=O)C=C[C@]4(C)[C@@]3(F)[C@@H](O)C[C@@]21C
inactive: all assays above

OCC(O)CS (configuration not stated)
inactive: all assays above

Cc1ncc([N+](=O)[O-])n1C
inactive: all assays above

CCCCCCCCCCCCCCNCCO
inactive: all assays above

CN1C[C@H](C(=O)N[C@]2(C)O[C@@]3(O)[C@@H]4CCCN4C(=O)[C@H](Cc4ccccc4)N3C2=O)C[C@@H]2c3cccc4[nH]cc(c34)C[C@H]21
inactive: all assays above

O=C(O)c1ccccc1Nc1cc(Cl)ccc1C(=O)O
inactive: all assays above

C[C@H](N)C(=O)N[C@@H](C)C(=O)NC1[C@H]2CN(c3nc4c(cc3F)c(=O)c(C(=O)O)cn4-c3ccc(F)cc3F)C[C@@H]12 (some centres not stated)
inactive: all assays above

C=CCOc1cc(Cl)ccc1C(=O)NCCN(CC)CC
inactive: all assays above

Nc1ccc(S(=O)(=O)Nc2nccs2)cc1
inactive: all assays above

O=C1NCN(c2ccccc2)C12CCN(CCCC(c1ccc(F)cc1)c1ccc(F)cc1)CC2
inactive: all assays above

NS(=O)(=O)c1cc2c(cc1Cl)NCNS2(=O)=O
inactive: all assays above

Nc1ccn([C@H]2CC[C@@H](CO)O2)c(=O)n1
inactive: all assays above

C=CCCCCCCCCC(=O)O
inactive: all assays above

CCOC(=O)[C@@](C)(N)Cc1ccc(O)c(O)c1
inactive: all assays above

COc1ccc(CCN(C)CCCC(C#N)(c2cc(OC)c(OC)c(OC)c2)C(C)C)cc1OC (configuration not stated)
inactive: all assays above

CC(C(=O)O)c1ccc(CC2CCCC2=O)cc1 (configuration not stated)
inactive: all assays above

O=C1CC2(CCCC2)CC(=O)N1CCCCN1CCN(c2ncccn2)CC1
inactive: all assays above

C#C[C@]1(O)CC[C@H]2[C@@H]3[C@H](C)CC4=C(CCC(=O)C4)[C@H]3CC[C@@]21C
inactive: all assays above

CC(C)C(=O)Nc1cccc(C2CN3CCSC3=N2)c1 (configuration not stated)
inactive: all assays above

CC1=CC(=O)c2ccccc2C1=O
inactive: all assays above

O=S1(=O)OC(c2ccc(O)cc2)(c2ccc(O)cc2)c2ccccc21
inactive: all assays above

O=C(CCCCC(=O)Nc1c(I)cc(I)c(C(=O)O)c1I)Nc1c(I)cc(I)c(C(=O)O)c1I
inactive: all assays above

Nc1ccc(C(=O)NCC(=O)O)cc1
inactive: all assays above

CC1(C)O[C@@H]2C[C@H]3[C@@H]4C[C@H](F)C5=CC(=O)C=C[C@]5(C)[C@H]4[C@@H](O)C[C@]3(C)[C@]2(C(=O)CO)O1
inactive: all assays above

FC(F)(F)C(Cl)Br (configuration not stated)
inactive: all assays above

OC(C#CCN1CCCC1)(c1ccccc1)c1ccccc1
inactive: all assays above

CC(=O)Oc1ccc(C2(c3ccc(OC(C)=O)cc3)C(=O)Nc3ccccc32)cc1
inactive: all assays above

Oc1ccc(O)cc1
inactive: all assays above

C[C@]12CC[C@@H]3c4ccc(O)cc4CC[C@H]3[C@@H]1CCC2=O
inactive: all assays above

FC(F)(F)C(F)(F)C(F)(F)C(F)(F)C(F)(F)C(F)(F)C(F)(F)C(F)(F)Br
inactive: all assays above

O=C(CCCN1CCC(O)(c2cccc(C(F)(F)F)c2)CC1)c1ccc(F)cc1
inactive: all assays above

CCN(CC)CCOC(=O)C(c1ccccc1)C1CCCCC1 (configuration not stated)
inactive: all assays above

C#C[C@]1(OC(C)=O)CC[C@H]2[C@@H]3CCC4=C[C@@H](OC(C)=O)CC[C@@H]4[C@H]3CC[C@@]21C
inactive: all assays above

CCCOc1ccc(C(=O)OCCN(CC)CC)cc1N
inactive: all assays above

NC(N)=NCCC[C@H](N)C(=O)O
inactive: all assays above

CCc1ccc(C(=O)C(C)CN2CCCCC2)cc1 (configuration not stated)
inactive: all assays above

CC1(C)S[C@@H]2[C@H](N=CN3CCCCCC3)C(=O)N2[C@H]1C(=O)O
inactive: all assays above

O=C1Nc2ccccc2C1(c1ccc(O)cc1)c1ccc(O)cc1
inactive: all assays above

O=C(NN1CCCC1)NS(=O)(=O)c1ccc(Cl)cc1
inactive: all assays above

C[C@@H]1C[C@H]2[C@@H]3CCC4=CC(=O)C=C[C@]4(C)[C@@]3(F)[C@@H](O)C[C@]2(C)[C@@]1(O)C(=O)COC(=O)c1ccncc1
inactive: all assays above
